Hit rate of the full screen: of about 50,000 compounds, about 350 (0.7%) were called active. What follows is part of a selection rich in actives, with near analogues and random picks from the rest. Unmarked numbers belong to inactive results. Rule as the data show it: active = inhibition above about 60%; inactive = the rest.
Target: Dual specificity protein phosphatase 3 (Homo sapiens) (UniProt P51452)
Test: VHR1 phosphatase inhibitors, primary screen, biochemical, colorimetric, HTS (AID 1992)
Settings: recombinant VHR phosphatase, colorimetric substrate read-out; at 20 µM; active compounds read high

Sequence of Dual specificity protein phosphatase 3 (Homo sapiens) (P51452 whole entry, looked up): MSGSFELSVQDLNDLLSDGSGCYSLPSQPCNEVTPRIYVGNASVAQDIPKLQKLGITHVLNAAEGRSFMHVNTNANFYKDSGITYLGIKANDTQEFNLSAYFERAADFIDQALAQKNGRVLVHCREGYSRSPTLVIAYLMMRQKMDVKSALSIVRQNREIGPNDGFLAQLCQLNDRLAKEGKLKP

SMILES	inhibition
Cc1cc(Cl)ccc1NC1=CC(=O)CC(c2ccccc2)C1 (centres undefined)	-7.1%
COc1cccc(N2C(=O)C=CC2=O)c1	49.6%
O=C1NC(=S)N(c2ccc(Cl)cc2)C(=O)/C1=C/c1ccc(-c2ccccc2C(=O)O)o1	95.3% (active)
COc1cccc(NC(=O)CN(c2cccc([N+](=O)[O-])c2)S(=O)(=O)c2ccccc2)c1	-23.4%
CC1=C(C(=O)Nc2ccc(C)cc2)C(c2ccc([N+](=O)[O-])cc2)NC(=O)N1 (centres undefined)	-6.8%
COc1ccccc1-n1c(=S)[nH]c2ccccc2c1=O	5.2%
CC(=O)c1nc2cc([N+](=O)[O-])ccc2n1Cc1ccccc1	-31%
COc1ccc(N2C(=O)c3cccc4cccc(c34)C2=O)cc1OC	7.9%
COc1ccc(C(=O)Nc2ccc3nn(-c4ccc(C)c(Cl)c4)nc3c2)cc1[N+](=O)[O-]	-21.1%
CC(C)(C)c1cc(N2C(=O)C(=O)/C(=C(\O)c3ccccc3)C2c2cccc([N+](=O)[O-])c2)no1 (centres undefined)	10.1%
COC(=O)Cn1cc(/C=C2\C(=O)NC(=O)N(c3cc(C)cc(C)c3)C2=O)c2ccccc21	-5.9%
Cc1nc2cc(S(N)(=O)=O)ccc2n1-c1ccccc1	0.2%
Cc1ccc(-c2ccc(/C=C3\Sc4ccccc4C3=O)o2)c([N+](=O)[O-])c1	-37.5%
COc1cc(/C=c2\sc3nc4c(C)cc(C)cc4n3c2=O)cc(Br)c1O	-5.5%
CCOC(=O)c1c(NC(=O)c2cc(OC)c(OC)c(OC)c2)sc(C(N)=O)c1C	1.3%
COC(=O)Nc1ccc(S(=O)(=O)N2CCN(c3ccccc3OC)CC2)cc1	-59.1%
O=C(NCc1ccccc1)c1ccc(CN2CCN(c3ccccc3)CC2)cc1	5.6%
Cc1ccc(NC(=O)CC2SC(N)=NC2=O)c([N+](=O)[O-])c1 (centres undefined)	24.8%
CCOC(=O)Cc1csc(NC(=O)COc2cc(C)ccc2C(C)(C)C)n1	5.7%
CN(C)/C=C(/Cl)C=C1C(=O)c2ccccc2C1=O	-2.3%

SMILES	inhibition
S=c1n(CN2CCOCC2)nc(-c2ccccc2Cl)n1-c1ccccc1	-3.8%
Cc1cccc(NC(=O)c2cc(-c3ccc(Br)cc3)nc3ccccc23)n1	-30.2%
O=c1oc2c(-c3cc(Cl)ccc3Cl)cc(O)cc2s1	14%
O=C1S/C(=C/c2ccc(-c3ccc(Cl)cc3Cl)o2)C(=O)N1c1ccccc1	-7.5%
COc1ccc(N/C(C)=C/C(=O)c2ccc(F)cc2)cc1	-8.4%
Cc1cc(/C=C2/NC(=S)NC2=O)c(C)n1-c1ccc(N2CCOCC2)cc1	61.6% (active)
CCOC(=O)c1c(NC(=O)c2ccccc2C)sc(C(=O)Nc2ccccc2OC)c1C	-2.4%
COC(=O)c1cc(C(=O)Nc2ncccc2C)cc([N+](=O)[O-])c1	7.6%
COc1ccc(C(=O)N2CCN(Cc3cccc(OC)c3OC)CC2)cc1OC	-15.2%
COc1ccc(C=O)c2c(O)cccc12	2.1%
CCCOC(=O)c1ccc(N=Cc2ccc([N+](=O)[O-])cc2)cc1	3.4%
Cc1cc(OCC(=O)Nc2cccnc2)ccc1Cl	-1.1%
CCOC(=O)COc1ccc(/C=N\n2nnnc2N)cc1OC	-44.1%
CC(C)(C)c1cc(Br)ccc1OCC(=O)Nc1ccccc1[N+](=O)[O-]	-0.7%
O=c1[nH]c(=S)n(-c2cccc(Cl)c2)c(O)c1/C=C1/C=CC=N1	87.4% (active)
O=C(Nc1cc(Cl)cc(Cl)c1)C1COc2ccccc2O1 (centres undefined)	-3%
O=C(N/N=C/c1ccc(-c2cccc(Cl)c2)o1)c1cccnc1	-17.2%
O=C(Nc1ncc(Br)cc1Br)c1cccc2ccccc12	101%
Cc1ccc(-c2ccc(C)cc2N)c(N)c1	-3%
CCOC(=O)C(=O)C1CCc2c([nH]c3ccc(C)cc23)C1=O (centres undefined)	-0.5%

SMILES	inhibition
COc1ccc(N2C(=O)NC(=O)/C(=C/c3cccn3-c3ccc([N+](=O)[O-])cc3)C2=O)cc1	-13.8%
C#CCn1cc(/C=C(/C#N)C(=O)Nc2ccc(Cl)cc2)c2ccccc21	-3.6%
O=C(CC1Nc2ccccc2NC1=O)Nc1ccccc1NC(=O)CC1Nc2ccccc2NC1=O (centres undefined)	97.7% (active)
CCOC(=O)c1ccccc1N/C=C(\C#N)C(=O)NCc1ccccc1	-12%
COc1ccc(CCNS(=O)(=O)c2cccc([N+](=O)[O-])c2)cc1	8.5%
COc1ccc(OC)c(/C=C/C(=O)Nc2ccc(N(C)C)cc2)c1	-29.5%
O=C(O)CCN1C(=O)/C(=C/c2ccc(-c3cc(Cl)ccc3Cl)o2)SC1=S	73% (active)
CCOc1ccc(N2C(=O)S/C(=C\c3ccccc3OC)C2=O)cc1	-12.5%
c1ccc(-c2nnc(SC3CCCC3)nc2-c2ccccc2)cc1	-9.1%
CCOc1cccc2c1NC(C)(C)C(=S)C2=C1SC(C(=O)OC)=C(C(=O)OC)S1	-4.6%
C/C(=C\C(=O)c1ccc(Br)cc1)Nc1ccccc1F	4.7%
CCOC(=O)c1sc(C)c(C(N)=O)c1N	0.2%
Cc1cc(C)c(NS(=O)(=O)c2ccc3ccccc3c2)c(C)c1	-0.6%
O=C(CN(c1cccc(Br)c1)S(=O)(=O)c1ccccc1)N1CCOCC1	-30.2%
CN(C)CCOC(=O)CCN1C(=O)/C(=C/c2ccc(Cl)cc2Cl)SC1=S	-1.5%
Cc1ccc(S(=O)(=O)c2ccc(Oc3ccc(Cl)cc3)cc2)cc1	-26.6%
Cc1ccc(C)c(OCc2nnc(NC(=O)c3ccccc3)s2)c1	5.1%
O=C(CSc1ccccc1C(=O)O)c1ccc(-c2ccccc2)cc1	2.1%
CC(C)c1ccc(C(=O)NC2CC2)cc1	0%

Source: PubChem BioAssay AID1992 (Sanford-Burnham Center for Chemical Genomics, 2009)
